ID4 binder: binders of human ID4 protein, primary screen, biochemical, small molecule microarray, single point | DNA-binding protein inhibitor ID-4 (Homo sapiens), P47928 | Flag-ID4 binding, fluorescence F/B | calls only | 31,000 compounds, 1.2% hits | AID 624137, 2012; call rule not given here;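 also: a binder raises fluorescence above local background on the spot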
Target sequence (P47928 whole entry, looked up): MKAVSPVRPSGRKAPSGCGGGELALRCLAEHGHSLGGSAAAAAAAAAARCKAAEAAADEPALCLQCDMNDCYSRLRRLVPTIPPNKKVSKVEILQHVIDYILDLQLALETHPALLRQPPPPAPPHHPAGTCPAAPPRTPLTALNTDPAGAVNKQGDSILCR
Active calls of the source: *; i = inactive; + = active, no number. Many of the other results were omitted from the sample, so hits are more common in it than they were.

SMILES | ID4 binder
O=C1c2cccc3cccc(c23)C(=O)N1CCCSc1n[nH]c(-c2ccc(F)cc2)n1 | i
O=C1c2ccccc2S(=O)(=O)N1CCCCN1CCN(c2ncccn2)CC1 | +
C[C@@H]1CCCCO[C@@H](CN(C)C(=O)c2ccncc2)[C@@H](C)CN([C@@H](C)CO)C(=O)c2cc(NS(=O)(=O)c3ccccc3)ccc2O1 | i
Cc1nc(SCC(=O)Nc2cccc(C(=O)O)c2)[nH]c(=O)c1C | i
CCCN(C)C[C@H]1OCc2cn(nn2)CCCC(=O)N([C@H](C)CO)C[C@H]1C | +
Cc1ccc(-c2nc(S(=O)(=O)c3ccc(Cl)cc3)c(SCC(N)=O)o2)cc1 | i
C[C@@H]1CN([C@H](C)CO)C(=O)c2cc(-c3cccc(C(=O)N(C)C)c3)cnc2O[C@H]1CN(C)C | +
C[C@H](CO)N1C[C@H](C)[C@H](CN(C)Cc2ccccc2)OCCCC[C@H](C)Oc2ccc(NS(=O)(=O)c3cccs3)cc2C1=O | i
CC(C)C[C@@H]1NC(=O)[C@@H]2C[C@H](C(=O)NCCCCCCN(C)C)[C@H](c3ccc(O)cc3)N2C1=O | i
CCCN(C)C[C@H]1Oc2ncc(-c3cccc(C(=O)N(C)C)c3)cc2C(=O)N([C@H](C)CO)C[C@H]1C | i
CCn1c(SCC(=O)Nc2ccc(Br)cc2)nnc1-c1ccccc1 | i
Cc1cc(C)nc(SCC(=O)Nc2cccc(C(=O)O)c2)n1 | +
CNC[C@H]1Oc2ccc(NC(=O)Nc3ccccc3)cc2CC(=O)N([C@H](C)CO)C[C@@H]1C | i
COc1ccc(C(Nc2ccccn2)c2cc(Cl)c3cccnc3c2O)cc1[N+](=O)[O-] (stereo not drawn) | i
CNC[C@H]1Oc2ccc(NS(=O)(=O)c3cccs3)cc2CC(=O)N([C@H](C)CO)C[C@@H]1C | +
Cc1ccc(NC(=O)CSc2nc3c(c(C(F)(F)F)n2)CCCC3)cc1C | i
C[C@@H]1CN([C@H](C)CO)C(=O)c2cc(C#CCN(C)C)cnc2O[C@H]1CN(C)C(=O)c1cccnc1 | +
COc1ccc(OC)c(S(=O)(=O)N2CCC(C(=O)Nc3ccc(Oc4ccccc4)cc3)CC2)c1 | i
COc1cccc(-c2cnc3c(c2)C(=O)N([C@H](C)CO)C[C@@H](C)[C@@H](CN(C)Cc2cccnc2)O3)c1 | i
OC(CSc1nc2ccccc2s1)Cn1c2ccccc2c2ccccc21 (stereo not drawn) | i
CS(=O)(=O)N(CC(=O)Nc1cccc([N+](=O)[O-])c1)c1cc(Cl)c(Cl)cc1Cl | i
O=C(Cn1c(=O)oc2ccccc21)Nc1ccc(C(=O)O)cc1 | i
C[C@@H]1CN([C@@H](C)CO)C(=O)CCCn2cc(nn2)CO[C@H]1CN(C)CC1CC1 | i
Cc1ccc(N(CC(N)=O)S(=O)(=O)c2ccc(Cl)cc2)cc1C | i
C[C@@H]1CN([C@H](C)CO)C(=O)c2cc(NS(C)(=O)=O)ccc2O[C@H]1CN(C)C(=O)Nc1ccccc1 | i
SMILES | ID4 binder
Cc1cc(C)c(NC(=O)CSc2nc3c(c(-c4ccco4)c2C#N)CCCC3)c(C)c1 | i
CNC[C@@H]1Oc2ccc(NS(=O)(=O)c3ccccc3)cc2CC(=O)N([C@@H](C)CO)C[C@H]1C | +
O=C(CSc1nnc(-c2ccco2)n1-c1cccc2ccccc12)Nc1ccc(C(=O)O)cc1 | +
Cc1sc(NC(=O)c2cnccn2)c(C(N)=O)c1-c1ccccc1 | i
C[C@H](CO)N1C[C@H](C)[C@H](CN(C)CC2CC2)OCc2cn(nn2)CCCC1=O | i
C[C@H](CCC(=O)O)[C@H]1CC[C@H]2[C@@H]3C(=O)C[C@@H]4CC(=O)CC[C@]4(C)[C@H]3CC(=O)[C@]12C | +
CCC(Sc1nc(N)cc(=O)[nH]1)C(=O)Nc1ccc2ccccc2c1 (stereo not drawn) | i
O=C(CSC1CC(=O)N(c2ccccc2)C1=O)Nc1cccc(Br)c1 (stereo not drawn) | i
Cc1ccc(S(=O)(=O)NCCC(=O)Oc2ccc3c(=O)c(-c4ccc(F)cc4)coc3c2)cc1 | i
Nc1cc(N)nc(SCC(=O)Nc2cccc(Cl)c2Cl)n1 | i
Cc1cc2nc(-c3ccc(Cl)c(NC(=O)COc4ccccc4)c3)oc2cc1C | i
COc1ccc(OC)c(NC(=O)COc2ccc3c(=O)c(-c4ccccc4OC)c(C(F)(F)F)oc3c2)c1 | i
Cc1ccc2c(C(=O)Nc3sc4c(c3C(N)=O)CCCCC4)cc(-c3ccccn3)nc2c1C | +
CCSc1nc2ccccc2n1C(CC(=O)O)C(=O)O (stereo not drawn) | i
Cc1cc(N(CC(N)=O)S(C)(=O)=O)ccc1Br | i
C[C@@H]1CN([C@H](C)CO)C(=O)c2cc(C3=CCCCC3)cnc2O[C@H]1CN(C)Cc1ccncc1 | i
O=C(NCc1ccc(F)cc1)[C@@H]1C[C@@H]2C(=O)N3CCC[C@H]3C(=O)N2[C@@H]1c1cccc(OCCO)c1 | i
N#Cc1ccccc1OCCCn1cnc2ccccc21 | i
CC(=O)Oc1ccc(C(=O)Nc2ccc(S(=O)(=O)Nc3nccs3)cc2)cc1 | i
O=C(COc1ccccc1Br)NCc1cccnc1 | i
CCCc1ccc(-c2cc(C(=O)NCc3cccnc3)c3ccccc3n2)cc1 | i
NC(=O)c1c(NC(=O)C2CC(=O)OC23CCCCC3)sc2c1CCCCC2 (stereo not drawn) | i
COc1ccc(NC(=O)CSc2ncnc3sc(-c4ccccc4)cc23)c([N+](=O)[O-])c1 | i
CCn1c(SCC(=O)Nc2ccc(F)c(Cl)c2)nnc1-c1ccncc1 | i
Cc1ccc(C(=O)Nc2cccc(OC(=O)c3cc(S(=O)(=O)N4CCCCC4)ccc3Cl)c2)cc1 | +
SMILES | ID4 binder
CN(C)CCCNc1ncnc(N)c1[N+](=O)[O-] | i
COc1ccc2ccc(=O)oc2c1C(OC(C)=O)C(=O)C(C)C (stereo not drawn) | i
CN1CCN(C(=O)C2=C[C@@H](c3ccc4c(c3)OCO4)C[C@@H](OCCCCO)O2)CC1 | +
O=C(CS(=O)(=O)c1ccc2ccccc2c1)c1cc2ccccc2oc1=O | i
CCN(CC(=O)Nc1ccc(F)c(Cl)c1)S(=O)(=O)c1ccc2ccccc2c1 | i
COc1cc(C2C(C(=O)c3cccs3)C(=O)C(=O)N2Cc2ccco2)cc(OC)c1OC (stereo not drawn) | i
CNC[C@@H]1Oc2ccc(NC(=O)Nc3c(C)noc3C)cc2CC(=O)N([C@H](C)CO)C[C@H]1C | +
CCOc1ccccc1NC(=O)c1ccsc1NC(=O)c1ccoc1C | i
CN(C)C(=O)CSc1nc2sc3c(c2c(=O)[nH]1)CCCC3 | i
CNC[C@H]1Oc2cc(Br)ccc2S(=O)(=O)N([C@@H](C)CO)C[C@H]1C | i
C[C@H](CO)N1C[C@H](C)[C@@H](CN(C)Cc2ccccc2F)Oc2ncc(C3=CCCCC3)cc2C1=O | i
